Experimental data as given in paper PMC7826789 (International Journal of Molecular Sciences, 2021).

How the values were obtained:
Conditions in all cases: Compound Concentration (nM):1000
[1] = test system: PIK3CB
[2] = test system: PIK3CD
[3] = test system: PIK3CG
[4] = test system: T1, PIK4CB
T1 construct: gene PI4KB

[5] = test system: PIKFYVE
[6] = test system: PIM1
[7] = test system: PIM2
[8] = test system: PIM3
[9] = test system: PIP5K1A
[10] = test system: PIP5K1C
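Further: KINOMEscan scanMAX binding as percent activity remaining versus control; lower means stronger binding.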

| Compound | Percent Control [1] [%] | Percent Control [2] [%] | Percent Control [3] [%] | Percent Control [4] [%] | Percent Control [5] [%] | Percent Control [6] [%] | Percent Control [7] [%] | Percent Control [8] [%] | Percent Control [9] [%] | Percent Control [10] [%] |
| --- | --- | --- | --- | --- | --- | --- | --- | --- | --- | --- |
| CC1=C(C(=O)Nc2ccc3[nH]ncc3c2)C(c2ccc(Cl)c(Cl)c2)CC(=O)N1 (centres unmarked) [GSK299115A] | 75 | 100 | 93 | 80 | 100 | 83 | 100 | 91 | 86 | 100 |
| COc1cc2ncnc(Nc3ccc4c(cnn4Cc4ccccc4)c3)c2cc1OC.Cl [GW282449A] | 100 | 100 | 100 | 100 | 93 | 100 | 100 | 100 | 100 | 76 |
| CN(C)CCNC(=O)Nc1ccc(N(C)c2ccnc(Nc3ccc(CS(C)(=O)=O)cc3)n2)cc1.Cl [GW830900A] | 84 | 76 | 91 | 11 | 100 | 100 | 100 | 97 | 23 | 86 |
| C/C(Nc1ccc(S(N)(=O)=O)cc1)=C1/C(=O)Nc2ccccc21 [GW335962X] | 100 | 95 | 100 | 100 | 100 | 91 | 95 | 89 | 96 | 84 |
| CC(C)COC(=O)c1ccc2c(c1)/C(=C/Nc1ccc(S(N)(=O)=O)cc1)C(=O)N2 [GW416981X] | 100 | 95 | 100 | 100 | 100 | 81 | 100 | 40 | 33 | 89 |
| COc1cccc(-n2ncc3c(N/N=C/c4ccncc4)ncnc32)c1 [GW784752X] | 94 | 100 | 54 | 90 | 18 | 100 | 100 | 100 | 86 | 79 |
| COc1ccc(COc2ccc(Cc3cnc(N)nc3N)cc2OC)cc1 [GW632580X] | 93 | 100 | 77 | 100 | 100 | 100 | 91 | 100 | 94 | 100 |
| COc1cccc(-c2c[nH]c3c(N/N=C/c4ccncc4)ncnc23)c1 [GW814408X] | 100 | 92 | 88 | 100 | 1.1 | 82 | 100 | 75 | 71 | 28 |
| O=C(Nc1n[nH]c2nc(-c3ccc(O)cc3)c(Br)cc12)C1CC1 [SB-725317] | 100 | 75 | 100 | 100 | 99 | 23 | 0.4 | 9.3 | 100 | 59 |
| CN1CCN(C(=O)c2ccc(NC(=O)Nc3ccc(N(C)c4ccnc(Nc5ccc(CS(C)(=O)=O)cc5)n4)cc3)cc2)CC1.Cl [GW830263A] | 100 | 100 | 93 | 97 | 100 | 100 | 100 | 100 | 9.3 | 97 |
| CCS(=O)(=O)c1ccc(OC)c(Nc2ncc(-c3cccc(F)c3)o2)c1 [GW621970X] | 100 | 100 | 100 | 100 | 100 | 100 | 100 | 100 | 99 | 28 |
| CC1=C(C(=O)Nc2ccc3[nH]ncc3c2)C(c2ccc3ccccc3c2)CC(=O)N1 (centres unmarked) [GSK270822A] | 70 | 100 | 97 | 73 | 83 | 91 | 100 | 92 | 95 | 99 |
| NS(=O)(=O)c1ccc(Nc2ncc(-c3ccccc3)o2)cc1 [GW572399X] | 100 | 100 | 100 | 71 | 100 | 100 | 100 | 100 | 100 | 74 |
| NS(=O)(=O)c1ccc(N/N=C2\C(=O)Nc3ccc(C(=O)NCCc4c[nH]cn4)cc32)cc1 [GW300660X] | 100 | 100 | 95 | 100 | 100 | 32 | 100 | 32 | 100 | 0.7 |
| COc1ccc2c(-c3ccnc(Nc4cccc(OC(F)(F)F)c4)n3)cnn2n1 [GW810372X] | 100 | 69 | 85 | 72 | 69 | 100 | 100 | 100 | 77 | 66 |
| CN(C)c1cc2c(Nc3ccc4c(cnn4Cc4ccccc4)c3)ncnc2cn1 [GW282974X] | 89 | 70 | 96 | 100 | 100 | 91 | 93 | 90 | 100 | 100 |
| NS(=O)(=O)c1ccc(N/N=C2\C(=O)Nc3ccc(C(=O)NCc4ccncc4)cc32)cc1 [GW300657X] | 81 | 77 | 100 | 83 | 84 | 100 | 100 | 100 | 100 | 51 |
| Cc1cc(O)cc(C)c1/C=C/c1cncc(C(N)=O)c1 [GW435821X] | 100 | 81 | 100 | 100 | 100 | 100 | 100 | 100 | 100 | 67 |
| Cl.O=S1CCN(Cc2ccc(-c3ccc4ncnc(Nc5ccc(OCc6ccccc6)c(F)c5)c4c3)o2)CC1 [GW576924A] | 96 | 100 | 100 | 100 | 86 | 100 | 100 | 100 | 100 | 67 |
| COc1cc(C=NNc2ncnc3c2cnn3-c2ccccc2)ccc1O [GW513184X] | 100 | 76 | 22 | 34 | 4.9 | 100 | 100 | 100 | 29 | 51 |
